# According to PubChem BioAssay (EPA / NIEHS):
# Where “and” joins values, the source holds several entries; their conditions need not be identical. Identical values can stand only once. More than one record can exist for a structure, and the calls need not agree. Calls of active or inactive are those of the source. The calls were made as follows: active = hit-call score of the fitted dose curve at least 0.9, where 1 is the maximum; inactive = score below 0.9.
# Molecular target: Nuclear respiratory factor 1 (Homo sapiens) (UniProt Q16656)
# Test: ATG_NRF1_CIS: Attagene CIS-FACTORIAL HepG2 Assay for human Nuclear Respiratory Factor 1 (NRF1) Orphan Gene (AID 2282987)
# Settings: HepG2 NRF1 cis-element reporter, Attagene multiplex; actives raise or lower the signal
# Method: ATG_CIS is a cell-based, multiplexed-readout assay that uses HepG2, a human liver cell line, with measurements taken at 24 hours after chemical dosing in a 24-well plate.ATG_NRF1_CIS is one of 52 assay component(s) measured or calculated from the ATG_CIS assay. It is designed to make measurements of mRNA induction, a form of inducible reporter, as detected with fluorescence intensity signals by Reverse transcription polymerase chain reaction (RT-PCR) and Capillary electrophoresis technology.Data from the assay component ATG_NRF1_CIS was analyzed into 1 assay endpoint. This assay endpoint, ATG_NRF1_CIS, was analyzed with bidirectional fitting relative to DMSO as the negative control and baseline of activity. Using a type of inducible reporter, measures of mRNA for gain or loss-of-signal activity can be used to understand the reporter gene at the transcription factor-level as they relate to the gene NRF1. Furthermore, this assay endpoint can be referred to as a primary readout, because this assay has produced multiple assay endpoints where this one serves a reporter gene function. To generalize the intended target to other relatable targets, this assay endpoint is annotated to the dna binding intended target family, where the subfamily is nuclear respiratory factors.
# Human liver HepG2 cells are transiently transfected with multiple reporter transcription units (MRTUs) in 6-well plates using FuGene 6 reagent (Roche; 3 ml FuGene/1 mg DNA). The MRTU constructs are regulated by a cis-regulating element (promoter). […] A major difference between the CIS and TRANS system is that in CIS activities of endogenous TFs are measured, whereas the TRANS assay evaluates changes in activities of exogenous, chimeric NR-Gal4 proteins. […] At the end of 24 hour incubation, total RNA was isolated using TriZol reagent (Invitrogen). The isolated RNA is then reverse-transcribed using oligo(dT) primer and Mo-MLV reverse transcriptase (Invitrogen) with DNAse I (Ambion) treatment for 30 min. The one-tenth of the produced cDNA was amplified by PCR using Taq DNA polymerase (Invitrogen) and two reporter sequence-specific primers. The PCR products were fluorescently labeled by primer extension with 6-arboxyfluorescein (6-FAM) 5'-labeled reporter sequence-specific primer (2 min at 95 C, 20 s at 68 C and 10 min at 72 C) and these products were digested with 5U of HpaI (New England Biolabs) for 2h at 37 C. The fragments were purified using Qiaquick PCR columns (Qiagen), analyzed on an ABI 3130xL genetic analyzer (Applied Biosystems) with peak positions identified by using a set of X-rhodamine (ROX)-labeled MapMarker1000 molecular weight standards (BioVentures). The raw capillary electrophoresis data was processed using Attagraph software (Attagene).
# Chain of Nuclear respiratory factor 1 (Homo sapiens) (Q16656 whole entry, looked up): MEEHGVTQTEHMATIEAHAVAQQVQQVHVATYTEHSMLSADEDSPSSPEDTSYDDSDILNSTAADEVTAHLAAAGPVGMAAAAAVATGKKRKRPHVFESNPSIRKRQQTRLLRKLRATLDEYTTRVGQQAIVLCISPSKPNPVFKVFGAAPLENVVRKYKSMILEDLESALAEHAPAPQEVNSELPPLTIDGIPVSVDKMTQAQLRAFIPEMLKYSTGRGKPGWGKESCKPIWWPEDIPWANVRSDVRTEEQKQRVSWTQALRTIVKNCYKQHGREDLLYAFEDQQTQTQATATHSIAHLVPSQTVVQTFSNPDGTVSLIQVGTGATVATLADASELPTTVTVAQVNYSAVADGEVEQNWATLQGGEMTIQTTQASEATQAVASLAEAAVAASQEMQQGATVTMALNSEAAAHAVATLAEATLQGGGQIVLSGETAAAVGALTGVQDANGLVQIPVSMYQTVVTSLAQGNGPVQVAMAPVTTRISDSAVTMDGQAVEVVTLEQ
SMILES,outcome,AC50
CCCCCCCC(=O)N(C)C,inactive,
c1ccc(Cc2ccccc2)cc1,inactive,
CC(=O)c1ccc(O)cc1,inactive,
CCCC1CCC(=O)CC1,inactive,
C=CC(C)CCCC(C)(C)O (stereo not given),inactive,
C#C[C@]1(O)CC[C@H]2[C@@H]3CCc4cc(O)ccc4[C@H]3CC[C@@]21C,inactive,152 µM (active) and 138 µM (active)
[O-]/[N+](=N\O)c1ccccc1,inactive,
CCCCCCCCCOS(=O)(=O)O,inactive,
[Cu+],inactive,
C1=COCCC1,inactive,
OC[C@@H](O)[C@H](O)[C@@H](O)[C@@H](O)CO,inactive,
CC1=CCC(C(C)C)=CC1,inactive,
CC(C)(C)C1CCC(O)CC1 (stereo not given),inactive,
CCCCOC(=O)C(C)OC(=O)CCC (stereo not given),inactive,
CC(O)CN (stereo not given),inactive,
CC1=CC[C@@H]2C[C@H]1C2(C)C,inactive,
CCCCN(CCO)CCO,inactive,
O=C(O)C1=NN(c2ccc(S(=O)(=O)O)cc2)C(=O)C1,inactive,
[Na+],inactive,
CCCC1CCOC(C)S1 (stereo not given),inactive,

SMILES,outcome,AC50
CC(C)(O)C(=O)c1ccc(OCCO)cc1,inactive,
CCCCCC1C(=O)CCC1CC(=O)OC (stereo not given),inactive,
Cc1ccc(C(C)(C)O)cc1,inactive,
c1ccc(OCCOc2ccccc2)cc1,inactive,
O=S(=O)(O)CCCN1CCOCC1,inactive,
CC(C)CCOC(=O)CC(C)C,inactive,
NC(=O)c1c(Cl)cccc1Cl,inactive,
CC(=O)c1ccc(C)cc1,inactive,
CC(=O)OC(C)(C)C1CC=C(C)CC1 (stereo not given),inactive,
CCCCCCC(O)CCOC(C)=O (stereo not given),inactive,
NCCN1CCNCC1,inactive,
CCOC(=O)CC(C)C,inactive,
CN(C)C,inactive,
CCCCCCCOC(C)=O,inactive,
CC(O)COCC(C)O (stereo not given),inactive,
CC(C)=CCCC(C)=CC(=O)O,inactive,
CC/C(=C(\c1ccccc1)c1ccc(OCCN(C)C)cc1)c1ccccc1,inactive,
O=S1(=O)CC=CC1,inactive,
FC(F)(F)c1ccc(Cl)c(Cl)c1,inactive,
